We go through 21 molecules from the supplement of paper PMC7261846.

± gives the uncertainty stated by the source.

In this test the test system is Candida albicans SNY425 biofilm. The test is described as follows: biofilm OD600 with compound plus antifungal (OD600 (absorbance)); higher = more biofilm remaining.
Where [1] appears, read: assay detail: disruption of 24-h mature biofilm (compound + antifungal for a second 24 h).
Where [2] appears, read: assay detail: sustained inhibition (compound + antifungal during 90-min adherence and 24-h growth).

With `CC(C)C[C@@H](C=O)NC(=O)[C@H](CC(C)C)NC(=O)[C@H](CC(C)C)NC(=O)OCc1ccccc1` + OC(Cn1cncn1)(Cn1cncn1)c1ccc(F)cc1F [fluconazole] (first compound 12.5 µM), the “biofilm OD600” value reads like this: under setting [1], 0.277 ± 0.0062; under setting [2], 0.148 ± 0.0097.
Consider `CCC(C)[C@H](NS(=O)(=O)c1cccc2ccccc12)C(=O)N[C@H](C=O)Cc1c[nH]c2ccccc12` (some centres not stated) + C[C@@H]1[C@H](O)[C@@H](C)/C=C/C=C/C=C/C=C/C=C/C=C/C=C/[C@H](O[C@@H]2O[C@H](C)[C@@H](O)[C@H](N)[C@@H]2O)C[C@@H]2O[C@](O)(C[C@@H](O)C[C@@H](O)[C@H](O)CC[C@@H](O)C[C@@H](O)CC(=O)O[C@H]1C)C[C@H](O)[C@H]2C(=O)O [amphotericin B] (first compound 12.5 µM), for which the “biofilm OD600” value was determined as 0.27 ± 0.0099 under setting [1] and 0.188 ± 0.0088 under setting [2].
Regarding `CCCCC[C@H](CC(=O)NO)C(=O)N[C@H](C(=O)N1CCC[C@H]1CO)C(C)C` [Actinonin] + OC(Cn1cncn1)(Cn1cncn1)c1ccc(F)cc1F [fluconazole] (first compound 12.5 µM), the “biofilm OD600” value runs as follows: under setting [1], 0.267 ± 0.0099; under setting [2], 0.145 ± 0.0085.
Consider `CC(C)(C)NC(=O)[C@@H]1CN(Cc2cccnc2)CCN1C[C@@H](O)C[C@@H](Cc1ccccc1)C(=O)N[C@H]1c2ccccc2C[C@H]1O` [indinavir] + CC[C@H](C)C[C@H](C)CCCCCCCCC(=O)N[C@H]1C[C@@H](O)[C@@H](NCCN)NC(=O)[C@@H]2[C@@H](O)CCN2C(=O)[C@H]([C@H](O)CCN)NC(=O)[C@H]([C@H](O)[C@@H](O)c2ccc(O)cc2)NC(=O)[C@@H]2C[C@@H](O)CN2C(=O)[C@H]([C@@H](C)O)NC1=O [caspofungin] (first compound 12.5 µM), for which the “biofilm OD600” value runs as follows: under setting [1], 0.227 ± 0.0078; under setting [2], 0.207 ± 0.011.
Take `CC(C)c1nc(CN(C)C(=O)N[C@H](C(=O)N[C@@H](Cc2ccccc2)C[C@H](O)[C@H](Cc2ccccc2)NC(=O)OCc2cncs2)C(C)C)cs1` [ritonavir] + CC[C@H](C)C[C@H](C)CCCCCCCCC(=O)N[C@H]1C[C@@H](O)[C@@H](NCCN)NC(=O)[C@@H]2[C@@H](O)CCN2C(=O)[C@H]([C@H](O)CCN)NC(=O)[C@H]([C@H](O)[C@@H](O)c2ccc(O)cc2)NC(=O)[C@@H]2C[C@@H](O)CN2C(=O)[C@H]([C@@H](C)O)NC1=O [caspofungin] (first compound 12.5 µM): the “biofilm OD600” value by setting is: under setting [1], 0.159 ± 0.0069; under setting [2], 0.12 ± 0.009.
For `C[C@H](NC(=O)[C@@H]1CCCN1C(=O)[C@@H]1CCCN1C(=O)[C@@H](O)[C@H](N)Cc1ccccc1)C(N)=O` [Apstatin] + OC(Cn1cncn1)(Cn1cncn1)c1ccc(F)cc1F [fluconazole] (first compound 12.5 µM), in that order: 0.287 ± 0.01 and 0.118 ± 0.0072.
On to `O=C[C@@H]1CCCN1C(=O)[C@@H]1CCCN1C(=O)OCc1ccccc1` [Z-Prolyl-prolinal] + C[C@@H]1[C@H](O)[C@@H](C)/C=C/C=C/C=C/C=C/C=C/C=C/C=C/[C@H](O[C@@H]2O[C@H](C)[C@@H](O)[C@H](N)[C@@H]2O)C[C@@H]2O[C@](O)(C[C@@H](O)C[C@@H](O)[C@H](O)CC[C@@H](O)C[C@@H](O)CC(=O)O[C@H]1C)C[C@H](O)[C@H]2C(=O)O [amphotericin B] (first compound 12.5 µM), for which the “biofilm OD600” value by setting is: under setting [1], 0.262 ± 0.013; under setting [2], 0.156 ± 0.0083.
For `CC(NC(=O)C(Cc1ccccc1)NC(=O)OCc1ccccc1)C(=O)CF` (configuration not stated) + OC(Cn1cncn1)(Cn1cncn1)c1ccc(F)cc1F [fluconazole] (first compound 12.5 µM), the “biofilm OD600” value is 0.287 ± 0.011 under setting [1] and 0.119 ± 0.0049 under setting [2].
With `CC(C)C[C@H](NC(=O)N[C@H](C(=O)N[C@@H](CCC(N)=O)C(=O)N[C@@H](C)C=O)[C@@H]1CCNC(=N)N1)C(=O)O` [Elastatinal] + CC[C@H](C)C[C@H](C)CCCCCCCCC(=O)N[C@H]1C[C@@H](O)[C@@H](NCCN)NC(=O)[C@@H]2[C@@H](O)CCN2C(=O)[C@H]([C@H](O)CCN)NC(=O)[C@H]([C@H](O)[C@@H](O)c2ccc(O)cc2)NC(=O)[C@@H]2C[C@@H](O)CN2C(=O)[C@H]([C@@H](C)O)NC1=O [caspofungin] (first compound 12.5 µM), the “biofilm OD600” value by setting is: under setting [1], 0.263 ± 0.0069; under setting [2], 0.189 ± 0.011.
For `CC(C)(C)NC(=O)[C@@H]1CN(Cc2cccnc2)CCN1C[C@@H](O)C[C@@H](Cc1ccccc1)C(=O)N[C@H]1c2ccccc2C[C@H]1O` [indinavir] + C[C@@H]1[C@H](O)[C@@H](C)/C=C/C=C/C=C/C=C/C=C/C=C/C=C/[C@H](O[C@@H]2O[C@H](C)[C@@H](O)[C@H](N)[C@@H]2O)C[C@@H]2O[C@](O)(C[C@@H](O)C[C@@H](O)[C@H](O)CC[C@@H](O)C[C@@H](O)CC(=O)O[C@H]1C)C[C@H](O)[C@H]2C(=O)O [amphotericin B] (first compound 12.5 µM), the “biofilm OD600” value under setting [1] came out at 0.283 ± 0.0099 and the “biofilm OD600” value under setting [2] was found to be 0.228 ± 0.0076.
Regarding `CCN1C(=O)C=CC1=O` [N-Ethylmaleimide] + OC(Cn1cncn1)(Cn1cncn1)c1ccc(F)cc1F [fluconazole] (first compound 4 µM), the “biofilm OD600” value under setting [1] stood at 0.278 ± 0.0073 and the “biofilm OD600” value under setting [2] was found to be 0.113 ± 0.011.
As to `CO[C@@H]1[C@H](OC(=O)/C=C/C=C/C=C/C=C/C(=O)O)CC[C@]2(CO2)[C@H]1[C@@]1(C)O[C@@H]1CC=C(C)C` [Fumagillin] + OC(Cn1cncn1)(Cn1cncn1)c1ccc(F)cc1F [fluconazole] (first compound 12.5 µM), the “biofilm OD600” value is 0.246 ± 0.013 under setting [1] and 0.117 ± 0.0056 under setting [2].
As to `Cc1c(O)cccc1C(=O)N[C@@H](CSc1ccccc1)[C@H](O)CN1C[C@H]2CCCC[C@H]2C[C@H]1C(=O)NC(C)(C)C` [nelfinavir] + C[C@@H]1[C@H](O)[C@@H](C)/C=C/C=C/C=C/C=C/C=C/C=C/C=C/[C@H](O[C@@H]2O[C@H](C)[C@@H](O)[C@H](N)[C@@H]2O)C[C@@H]2O[C@](O)(C[C@@H](O)C[C@@H](O)[C@H](O)CC[C@@H](O)C[C@@H](O)CC(=O)O[C@H]1C)C[C@H](O)[C@H]2C(=O)O [amphotericin B] (first compound 12.5 µM), the “biofilm OD600” value turned out to be 0.237 ± 0.0057 under setting [1] and 0.112 ± 0.01 under setting [2].
Turning to `C[C@H](NC(=O)[C@@H]1CCCN1C(=O)[C@@H]1CCCN1C(=O)[C@@H](O)[C@H](N)Cc1ccccc1)C(N)=O` [Apstatin] + C[C@@H]1[C@H](O)[C@@H](C)/C=C/C=C/C=C/C=C/C=C/C=C/C=C/[C@H](O[C@@H]2O[C@H](C)[C@@H](O)[C@H](N)[C@@H]2O)C[C@@H]2O[C@](O)(C[C@@H](O)C[C@@H](O)[C@H](O)CC[C@@H](O)C[C@@H](O)CC(=O)O[C@H]1C)C[C@H](O)[C@H]2C(=O)O [amphotericin B] (first compound 12.5 µM), the “biofilm OD600” value reads like this: under setting [1], 0.294 ± 0.0093; under setting [2], 0.193 ± 0.0078.
Regarding `C[C@]1(Cn2ccnn2)[C@H](C(=O)O)N2C(=O)C[C@H]2S1(=O)=O` [Tazobactam] + CC[C@H](C)C[C@H](C)CCCCCCCCC(=O)N[C@H]1C[C@@H](O)[C@@H](NCCN)NC(=O)[C@@H]2[C@@H](O)CCN2C(=O)[C@H]([C@H](O)CCN)NC(=O)[C@H]([C@H](O)[C@@H](O)c2ccc(O)cc2)NC(=O)[C@@H]2C[C@@H](O)CN2C(=O)[C@H]([C@@H](C)O)NC1=O [caspofungin] (first compound 12.5 µM), the “biofilm OD600” value under setting [1] turned out to be 0.275 ± 0.014 and the “biofilm OD600” value under setting [2] was determined as 0.181 ± 0.0097.
Take `NC(=O)c1cccc(-c2cccc(OC(=O)NC3CCCCC3)c2)c1` + OC(Cn1cncn1)(Cn1cncn1)c1ccc(F)cc1F [fluconazole] (first compound 12.5 µM): the “biofilm OD600” value turned out to be 0.283 ± 0.0052 under setting [1] and 0.118 ± 0.0073 under setting [2].
For `CSCCC(C=O)NC(=O)C(CC(C)C)NC(=O)[C@H](CC(C)C)NC(C)=O` (some centres not stated) [Calpain Inhibitor II (ALLM)] + OC(Cn1cncn1)(Cn1cncn1)c1ccc(F)cc1F [fluconazole] (first compound 12.5 µM), in that order: 0.239 ± 0.0058 and 0.146 ± 0.0052.
For `O=c1oc(Cl)c(Cl)c2ccccc12` [3,4-Dichloroisocoumarin] + OC(Cn1cncn1)(Cn1cncn1)c1ccc(F)cc1F [fluconazole] (first compound 12.5 µM), in that order: 0.237 ± 0.011 and 0.154 ± 0.014.
Consider `O=C(O[C@@H]1Cc2c(O)cc(O)cc2O[C@@H]1c1cc(O)c(O)c(O)c1)c1cc(O)c(O)c(O)c1` [Epigallocatechin gallate] + CC[C@H](C)C[C@H](C)CCCCCCCCC(=O)N[C@H]1C[C@@H](O)[C@@H](NCCN)NC(=O)[C@@H]2[C@@H](O)CCN2C(=O)[C@H]([C@H](O)CCN)NC(=O)[C@H]([C@H](O)[C@@H](O)c2ccc(O)cc2)NC(=O)[C@@H]2C[C@@H](O)CN2C(=O)[C@H]([C@@H](C)O)NC1=O [caspofungin] (first compound 12.5 µM), for which the “biofilm OD600” value stood at 0.264 ± 0.016 under setting [1] and 0.211 ± 0.01 under setting [2].
Regarding `CCN1C(=O)C=CC1=O` [N-Ethylmaleimide] + C[C@@H]1[C@H](O)[C@@H](C)/C=C/C=C/C=C/C=C/C=C/C=C/C=C/[C@H](O[C@@H]2O[C@H](C)[C@@H](O)[C@H](N)[C@@H]2O)C[C@@H]2O[C@](O)(C[C@@H](O)C[C@@H](O)[C@H](O)CC[C@@H](O)C[C@@H](O)CC(=O)O[C@H]1C)C[C@H](O)[C@H]2C(=O)O [amphotericin B] (first compound 4 µM), the “biofilm OD600” value by setting is: under setting [1], 0.304 ± 0.0086; under setting [2], 0.189 ± 0.0049.
For `COC(=O)N[C@H](C(=O)N[C@@H](Cc1ccccc1)[C@@H](O)CN(Cc1ccc(-c2ccccn2)cc1)NC(=O)[C@@H](NC(=O)OC)C(C)(C)C)C(C)(C)C` [atazanavir] + CC[C@H](C)C[C@H](C)CCCCCCCCC(=O)N[C@H]1C[C@@H](O)[C@@H](NCCN)NC(=O)[C@@H]2[C@@H](O)CCN2C(=O)[C@H]([C@H](O)CCN)NC(=O)[C@H]([C@H](O)[C@@H](O)c2ccc(O)cc2)NC(=O)[C@@H]2C[C@@H](O)CN2C(=O)[C@H]([C@@H](C)O)NC1=O [caspofungin] (first compound 12.5 µM), in that order: 0.203 ± 0.0059 and 0.201 ± 0.013.
